15 compounds from PubChem BioAssay (NCATS) can be followed below.

Records with an inconclusive call do not appear. The source made the active and inactive calls. Calls follow the shape of the dose curve; as a rule, active = well fitted curve in the direction sought with a large enough effect; inconclusive = small, poorly fitted or top-dose-only effect, or another doubt; inactive = no such curve, though single readings can be large; an effect the other way counts as inactive or inconclusive.

Assay [1] can be described thus: qHTS for compounds that reverse cellular toxicity of Amyloid beta (A-beta) peptide in yeast: LOPAC Validation Assay (AID 720559). Also: potency is read from the fitted curve at half-maximal effect. Conditions: yeast expressing A-beta; Potency: rescue of growth toxicity; series mostly up to 46.1 µM. Put shortly: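 Activity is expressed relative to DMSO and an equimolar ferric chloride/clioquinol mix. Compounds were pinned into medium with A-beta-expressing yeast, grown 48 hr at 30 C, then read by absorbance at 600 nm.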
Background: Quantitative high-throughput screening tests each substance at several concentrations.

A short description of assay [2]: qHTS for Activators of Parkin Expression: LOPAC Validation Assay (NLuc Reporter) (AID 720572). To be noted: Parkin promoter NanoLuc reporter cells, luminescence; series mostly up to 46.1 µM. In short, it runs like this:
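Neuronal cells with a Parkin promoter-driven FLuc/NLuc coincidence reporter were treated 24 h at 37 C in 7-point dose response (LOPAC). NLuc luminescence read after FLuc; signals normalized to DMSO and positive control (100%).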

Assay [3] has as its target T1, Hexokinase-4 (Homo sapiens) + Glucokinase regulatory protein (Homo sapiens) (UniProt P35557+Q14397). The experiment in a line: qHTS assay for inhibitors of recombinant human GCK-GKRP interaction: Diaphorase-coupled assay (AID 743205). To be noted: G6PDH/diaphorase resorufin fluorescence; series mostly up to 57.5 µM. In short, it runs like this: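 Inhibitors of the GCK–GKRP complex relieve GKRP suppression of GCK, detected through a G6PDH–diaphorase cascade reducing resazurin. Human GST-GCK and FLAG-GKRP are used at 10 nM with 5 mM glucose and 0.4 mM ATP.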

Assay [4] concerns the target T1, Hexokinase-4 (Homo sapiens) + Glucokinase regulatory protein (Homo sapiens). The experiment in a line: qHTS assay for inhibitors of recombinant human GCK-GKRP interaction: ADP-Glo assay (AID 743206). To be noted: ADP-Glo luminescence, 60 min; series mostly up to 76.9 µM. Put shortly:
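GST-GCK and FLAG-GKRP (15 nM each in the dispensed mix, with 2 uM S6P) react with 0.4 mM ATP and 5 mM glucose (final) in Hepes pH 7.6 for 60 min at room temperature. ADP is measured by ADP-Glo luminescence.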

For assay [5] the target is unchanged. The experiment in a line: qHTS assay for inhibitors of recombinant human GCK-GKRP interaction: HTRF assay (AID 743207). To be noted: recombinant GCK-GKRP HTRF binding, 60 min, with sorbitol-6-phosphate; series mostly up to 57.5 µM. Put shortly:
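Steps: dispense GCK–GKRP complex (5 nM each, GST- and FLAG-tagged) with 2 uM S6P; pin in compounds; add XL665/Eu-cryptate-labelled antibodies; incubate 60 min at room temperature; read time-resolved FRET at 665 and 615 nm.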

A short description of assay [6]: qHTS for Activators of Parkin Expression: LOPAC Validation Assay (FLuc Reporter) (AID 720573). To be noted: Cell line, PRKN promoter firefly luciferase reporter; series mostly up to 46.1 µM. In short, it runs like this: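 A neuronal cell line harbouring FLuc and NLuc reporters behind the Parkin promoter was exposed to compounds for 24 h. Firefly luciferase signal, measured after 10 min with detection reagent, was scaled to DMSO and positive-control wells.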

T1 sequence (P35557 whole entry, looked up): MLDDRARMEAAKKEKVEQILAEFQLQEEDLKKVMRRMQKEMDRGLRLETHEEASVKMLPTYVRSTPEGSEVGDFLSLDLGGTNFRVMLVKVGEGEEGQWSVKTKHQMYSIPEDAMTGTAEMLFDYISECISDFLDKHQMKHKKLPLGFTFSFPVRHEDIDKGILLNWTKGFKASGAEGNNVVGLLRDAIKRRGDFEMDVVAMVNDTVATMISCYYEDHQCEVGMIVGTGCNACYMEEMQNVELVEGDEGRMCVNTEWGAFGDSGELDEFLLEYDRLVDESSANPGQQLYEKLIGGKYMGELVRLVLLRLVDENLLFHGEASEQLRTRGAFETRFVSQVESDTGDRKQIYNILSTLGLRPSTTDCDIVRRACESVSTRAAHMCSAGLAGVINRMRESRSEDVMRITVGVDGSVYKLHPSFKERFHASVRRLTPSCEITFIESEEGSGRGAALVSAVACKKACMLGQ
T1 sequence (Q14397 whole entry, looked up): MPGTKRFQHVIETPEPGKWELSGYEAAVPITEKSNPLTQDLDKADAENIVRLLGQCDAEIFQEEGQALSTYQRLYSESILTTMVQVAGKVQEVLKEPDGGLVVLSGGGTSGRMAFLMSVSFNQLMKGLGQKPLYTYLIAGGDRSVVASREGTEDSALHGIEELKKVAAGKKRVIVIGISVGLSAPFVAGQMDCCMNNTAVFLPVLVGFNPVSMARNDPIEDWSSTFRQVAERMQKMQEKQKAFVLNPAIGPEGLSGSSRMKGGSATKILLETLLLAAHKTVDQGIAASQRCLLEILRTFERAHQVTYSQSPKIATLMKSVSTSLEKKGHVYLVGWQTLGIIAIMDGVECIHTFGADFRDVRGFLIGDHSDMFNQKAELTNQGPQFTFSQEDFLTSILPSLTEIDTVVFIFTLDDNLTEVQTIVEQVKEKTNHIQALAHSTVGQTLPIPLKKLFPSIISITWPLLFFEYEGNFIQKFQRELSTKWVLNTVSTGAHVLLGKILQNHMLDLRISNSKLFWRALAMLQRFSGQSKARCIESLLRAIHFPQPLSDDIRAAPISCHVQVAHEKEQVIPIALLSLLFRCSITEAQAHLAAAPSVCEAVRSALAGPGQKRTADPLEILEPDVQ

`N#C/C(=C\c1c[nH]c2ccccc12)C(=O)c1ccc(O)c(O)c1`: the Potency entry in assay [1], in assay [2], in assay [4] and in assay [5] was “inactive” in each case. Besides, the result in assay [3] was inactive.

Consider `Oc1cc2c(cc1O)CN(C(=S)NCCc1ccc(Cl)cc1)CCC2`, for which the Potency result in assay [1], in assay [6], in assay [4] and in assay [5] was “inactive” in each case.

`CN1CCc2cc(NC(=O)Nc3cccnc3)ccc21`: the Potency entry in assay [1], in assay [2], in assay [4] and in assay [5] was “inactive” each time. Moreover, in assay [3], the outcome was inactive.

`CN1CCc2cc(O)c(O)cc2C(c2ccccc2)C1` (centres undefined): the Potency entry in assay [2], in assay [6], in assay [4] and in assay [5] was “inactive” each time.

Take `CN1C2CC(OC(=O)[C@H](CO)c3ccccc3)CC1C1OC12` (some centres undefined): the Potency entry in assay [1], in assay [2], in assay [4] and in assay [5] was “inactive” throughout. The result in assay [3] was inactive.

Regarding `C=CC(C)=C[C@@]1(C)SC(=O)C(C)=C1O`, the Potency result in assay [2], in assay [6], in assay [4] and in assay [5] was “inactive” in each case. For the same compound, in assay [3], the result was inactive.

`Cc1ccc(C(=O)O[C@H](C(=O)O)[C@@H](OC(=O)c2ccc(C)cc2)C(=O)O)cc1` (tested in a mixture with another compound): the Potency result in assay [2], in assay [6] and in assay [5] was “inactive” each time.

Regarding `CC1CN(S(=O)(=O)c2cccc3cnccc23)CCN1` (centres undefined), the Potency result in assay [2], in assay [6], in assay [4] and in assay [5] was “inactive” each time. Moreover, the result in assay [3] was inactive.

Turning to `CN(C)C(N)=NCCC[C@H](N)C(=O)O`, the Potency result in assay [2], in assay [6] and in assay [5] was “inactive” throughout. Also, in assay [3], the outcome was inactive.

For `NS(=O)(=O)C#Cc1ccccc1`, the Potency entry in assay [1], in assay [2], in assay [4] and in assay [5] was “inactive” each time.

As to `O=C(O)CC1CC(c2ccccc2)=NO1` (centres undefined), the Potency entry in assay [2], in assay [6], in assay [4] and in assay [5] was “inactive” each time. Also, the outcome in assay [3] was inactive.

Consider `Nc1ncnc2c1ncn2[C@@H]1O[C@H](COP(=O)(O)OP(=O)(O)OP(=O)(O)OP(=O)(O)OC[C@@H]2O[C@H](n3cnc4c(N)ncnc43)[C@@H](O)[C@H]2O)[C@@H](O)[C@H]1O`, for which the Potency in assay [1] was 8.2 µM (active). Also, the Potency result in assay [2] and in assay [5] was “inactive” each time. Further, the outcome in assay [3] was inactive.

For `C=CC(=O)c1ccc(CCCCCC)cc1`, the Potency entry in assay [2], in assay [6], in assay [4] and in assay [5] was “inactive” throughout. The result in assay [3] was inactive.

With `C[N+]1(C)C2CC(OC(=O)[C@H](CO)c3ccccc3)CC1C1OC12` (some centres undefined), the Potency result in assay [1], in assay [2], in assay [4] and in assay [5] was “inactive” each time. For the same compound, the result in assay [3] was inactive.

On to `CN1CC(=O)N/C1=N/C(=O)Nc1cccc(Cl)c1`, for which the Potency result in assay [6] was “inactive”.
